According to PubChem BioAssay:
The source made the active and inactive calls. Unless noted, how the calls were made is not given here.

Experiments:
[1] = compounds binding Alexa647 anti-His antibody – biochemical, small-molecule microarray, 635 nm fluorescence, artefact control for SMM control protein annotation, primary screen (AID 1128); conditions: higher = more signal;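 further: score merges feature fluorescence with signal-to-noise for each printed compound spot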
[2] = test system: Human papillomavirus type 1a E7 protein (residues 1-88); test: HPV1a E7 small-molecule binders, primary screen, biochemical, small-molecule microarray, residues 1-88, 635 nm (AID 1129); conditions: small-molecule microarray binding, fluorescence 635 nm; higher = more signal
[3] = biological target: Focal adhesion kinase 1 (Homo sapiens) (UniProt Q05397); test: PTK2 protein binding on printed compound slides – biochemical, small-molecule microarray, 635/667 nm fluorescence, BSA, DTT, primary screen (AID 1130); conditions: 635 nm fluorescence, higher = more signal;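 further: composite of spot emission at 667 nm and signal to noise over triplicate slides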
[4] = test system: Fibrinogen (Alexa647-labelled); test: Alexa647-fibrinogen binding to printed small molecules – biochemical, small-molecule microarray, 635/667 nm fluorescence, artefact control for SMM control-protein annotation, profiling panel (AID 1131); conditions: fibrinogen-A647 binding fluorescence, higher = more signal;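 further: z-score merges 667 nm fluorescence with per-spot signal-to-noise over triplicate slides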
[5] = biological target: Follistatin (Homo sapiens) (UniProt P19883); test: FST protein binding to printed compounds – biochemical, small-molecule microarray, 635/667 nm fluorescence, primary screen (AID 1132); conditions: 635 nm fluorescence, higher = more signal
[6] = biological target: Fibroblast growth factor 2 (Homo sapiens) (UniProt P09038); test: basic fibroblast growth factor binding to printed compounds – biochemical, small-molecule microarray, 635/667 nm fluorescence, primary screen (AID 1133); conditions: FGF2, fluorescence 635/667, higher = more signal
[7] = JC-1 mitochondrial potential readout, lung cancer cells – cell-based, A549, JC-1 fluorescence, basal, 24 h, 100 nL, profiling panel (AID 1138); conditions: higher = more signal;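 further: A549 lung adenocarcinoma cells under basal conditions with no added stimulus; test concentration not given here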
Lefty1 = Lefty1 protein binding to printed compounds – biochemical, small-molecule microarray, 635/667 nm fluorescence, primary screen (AID 1139); conditions: fluorescence 635/667, higher = more signal
[8] = test system: wheat germ agglutinin (Triticum aestivum), Alexa647-labelled; test: Alexa647-WGA lectin binding to printed small molecules – biochemical, small-molecule microarray, 635/667 nm fluorescence, artefact control for SMM control-protein annotation, profiling panel (AID 1140); conditions: WGA-A647 binding, 635 nm fluorescence, higher = more signal;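 further: score merges 667 nm feature emission with signal to noise over triplicate slides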
[9] = biological target: Luciferin 4-monooxygenase (Photinus pyralis) (UniProt P08659); test: inhibition of purified Photinus pyralis luciferase – biochemical, luminescence, purified enzyme, 2006 set, primary screen (AID 1141); conditions: purified firefly luciferase, SteadyGlo luminescence, 30 min; higher = more signal, called active from +8 up or from −8 down;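 further: cell-free assay with purified firefly luciferase at 100 ng per well in PBS; test concentration not given here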
[10] = test system: Wnt5a (protein binding on small-molecule microarray); test: small molecules binding Wnt5a protein – biophysical, small-molecule microarray, 635/667 nm fluorescence, primary screen (AID 1142); conditions: 635 nm fluorescence, higher = more signal;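 further: fluorescence read at 667 nm with signal to noise per printed feature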
[11] = ATP-based viability of Huh7 replicon cells – cell-based, CellTiter-Glo luminescence, basal, 48 h, cytotoxicity control for HCV replication inhibitor project, primary screen (AID 1143); conditions: higher = more signal, called active from +8 up or from −8 down;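 further: Huh7 hepatoma cells carrying a hepatitis C replication reporter with no stimulus; test concentration not given here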
[12] = Pseudomonas biofilm growth suppression – PAO1 strain, BacTiter-Glo luminescence, LB-PBS, primary screen (AID 1144); conditions: P. aeruginosa PAO1 biofilm, 12 h, higher = more signal
[13] = basal CRE-LacZ reporter activity in PC12 – cell-based, unstimulated, primary screen (AID 1145); conditions: no forskolin, luminescence, 4.5 h, higher = more signal, called active from +8 up or from −8 down
[14] = forskolin-driven CRE-LacZ activity in PC12 – cell-based, CRE-LacZ reporter, forskolin-stimulated, primary screen (AID 1146); conditions: luminescence, 4.5 h, higher = more signal, called active from +8 up or from −8 down;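 further: PC12 cells with 6xCRE LacZ reporter stimulated by forskolin 10 µM; beta-galactosidase reporter signal reflecting CREB driven transcription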
[15] = biological target: Streptavidin (Streptomyces avidinii) (UniProt P22629); test: compounds binding control protein streptavidin – biophysical, small-molecule microarray, 635/667 nm fluorescence, artefact control for SMM compound annotation, primary screen (AID 1147); conditions: higher = more signal;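 further: signal reflects streptavidin binding to arrayed compounds as a control protein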
[16] = probe aInhba binding on compound microarray – biochemical, small-molecule microarray, 635/667 nm fluorescence, primary screen (AID 1148); conditions: higher = more signal;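 further: score merges 667nm spot fluorescence with signal-to-noise for antibody binding to printed compounds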
Torsin-1A (Homo sapiens) [17] = biological target: Torsin-1A (Homo sapiens) (UniProt O14656); test: TOR1A wild-type binding on microarray – cell lysate, small-molecule microarray, lysate, 635/667 nm, primary screen (AID 1149); conditions: COS7 hTOR1A-WT lysate, 635 nm fluorescence, higher = more signal
Torsin-1A (Homo sapiens) [18] = biological target: Torsin-1A (Homo sapiens) (UniProt O14656); test: torsin A mutant lysate binding on microarrays – cell lysate, small-molecule microarray, COS7 lysate, 635/667 nm fluorescence, primary screen (AID 1150); conditions: COS7 hTOR1A mutant lysate, 635 nm fluorescence, higher = more signal;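 further: score pools 667 nm emission and signal to noise measuring lysate protein binding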
[19] = test system: Sonic hedgehog protein (Shh); test: Sonic hedgehog microarray binding compounds – biochemical, small-molecule microarray, 635/667 nm fluorescence, primary screen (AID 1151); conditions: 635 nm fluorescence, higher = more signal;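 further: Shh protein binding to compounds spotted on small-molecule microarray slides; score combines spot fluorescence intensity with signal-to-noise across triplicate slides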

Fibroblast growth factor 2 (Homo sapiens), sequence (P09038 whole entry, looked up): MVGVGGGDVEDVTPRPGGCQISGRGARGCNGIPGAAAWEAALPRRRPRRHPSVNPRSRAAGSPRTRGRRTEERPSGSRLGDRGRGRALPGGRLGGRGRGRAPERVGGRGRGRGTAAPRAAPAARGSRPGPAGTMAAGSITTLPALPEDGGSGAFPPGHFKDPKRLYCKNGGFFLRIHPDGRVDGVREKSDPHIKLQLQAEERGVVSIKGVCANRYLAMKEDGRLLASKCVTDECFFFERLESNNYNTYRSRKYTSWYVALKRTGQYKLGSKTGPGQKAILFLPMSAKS
Focal adhesion kinase 1 (Homo sapiens), sequence (Q05397 whole entry, looked up): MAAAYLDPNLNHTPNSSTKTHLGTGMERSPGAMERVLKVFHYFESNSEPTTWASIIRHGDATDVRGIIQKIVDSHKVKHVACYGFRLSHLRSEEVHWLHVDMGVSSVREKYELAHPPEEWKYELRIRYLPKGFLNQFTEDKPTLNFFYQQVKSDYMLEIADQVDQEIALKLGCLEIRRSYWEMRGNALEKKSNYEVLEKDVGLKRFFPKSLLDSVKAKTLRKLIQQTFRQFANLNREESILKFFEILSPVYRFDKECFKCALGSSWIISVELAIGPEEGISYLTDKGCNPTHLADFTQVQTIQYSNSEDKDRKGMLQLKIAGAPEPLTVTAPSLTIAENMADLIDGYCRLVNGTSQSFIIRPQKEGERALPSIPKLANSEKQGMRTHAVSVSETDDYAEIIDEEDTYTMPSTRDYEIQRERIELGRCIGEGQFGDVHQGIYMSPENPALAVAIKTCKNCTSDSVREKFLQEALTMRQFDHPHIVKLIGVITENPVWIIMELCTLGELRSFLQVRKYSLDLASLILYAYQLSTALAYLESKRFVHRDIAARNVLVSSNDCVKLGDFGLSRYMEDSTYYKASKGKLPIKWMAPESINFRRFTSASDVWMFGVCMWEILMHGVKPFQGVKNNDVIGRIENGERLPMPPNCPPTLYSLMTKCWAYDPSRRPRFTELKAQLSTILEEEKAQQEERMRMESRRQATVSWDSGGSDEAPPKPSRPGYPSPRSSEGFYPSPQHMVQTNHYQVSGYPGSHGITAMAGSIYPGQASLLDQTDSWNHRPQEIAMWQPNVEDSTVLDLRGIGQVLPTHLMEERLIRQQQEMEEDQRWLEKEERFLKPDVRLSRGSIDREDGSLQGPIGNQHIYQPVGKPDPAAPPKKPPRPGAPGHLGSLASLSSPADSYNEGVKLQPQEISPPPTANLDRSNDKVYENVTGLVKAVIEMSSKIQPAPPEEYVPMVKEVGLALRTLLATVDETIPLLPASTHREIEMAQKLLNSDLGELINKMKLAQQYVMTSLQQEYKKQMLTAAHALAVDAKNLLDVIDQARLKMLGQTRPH
Follistatin (Homo sapiens), sequence (P19883 whole entry, looked up): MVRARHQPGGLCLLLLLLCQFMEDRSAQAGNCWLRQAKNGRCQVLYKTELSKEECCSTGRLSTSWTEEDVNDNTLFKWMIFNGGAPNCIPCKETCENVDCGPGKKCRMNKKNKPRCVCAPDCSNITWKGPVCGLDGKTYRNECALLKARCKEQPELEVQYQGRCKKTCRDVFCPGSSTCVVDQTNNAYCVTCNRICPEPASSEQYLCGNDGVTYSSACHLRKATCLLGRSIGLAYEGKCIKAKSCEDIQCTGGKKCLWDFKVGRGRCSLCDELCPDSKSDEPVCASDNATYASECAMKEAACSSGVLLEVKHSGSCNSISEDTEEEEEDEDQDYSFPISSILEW
Streptavidin (Streptomyces avidinii), sequence (P22629 whole entry, looked up): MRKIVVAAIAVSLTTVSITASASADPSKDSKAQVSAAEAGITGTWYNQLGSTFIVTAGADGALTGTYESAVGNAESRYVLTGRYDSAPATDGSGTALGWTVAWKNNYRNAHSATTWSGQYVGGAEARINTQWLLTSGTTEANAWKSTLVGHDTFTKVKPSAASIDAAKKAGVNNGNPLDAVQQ
Luciferin 4-monooxygenase (Photinus pyralis), sequence (P08659 whole entry, looked up): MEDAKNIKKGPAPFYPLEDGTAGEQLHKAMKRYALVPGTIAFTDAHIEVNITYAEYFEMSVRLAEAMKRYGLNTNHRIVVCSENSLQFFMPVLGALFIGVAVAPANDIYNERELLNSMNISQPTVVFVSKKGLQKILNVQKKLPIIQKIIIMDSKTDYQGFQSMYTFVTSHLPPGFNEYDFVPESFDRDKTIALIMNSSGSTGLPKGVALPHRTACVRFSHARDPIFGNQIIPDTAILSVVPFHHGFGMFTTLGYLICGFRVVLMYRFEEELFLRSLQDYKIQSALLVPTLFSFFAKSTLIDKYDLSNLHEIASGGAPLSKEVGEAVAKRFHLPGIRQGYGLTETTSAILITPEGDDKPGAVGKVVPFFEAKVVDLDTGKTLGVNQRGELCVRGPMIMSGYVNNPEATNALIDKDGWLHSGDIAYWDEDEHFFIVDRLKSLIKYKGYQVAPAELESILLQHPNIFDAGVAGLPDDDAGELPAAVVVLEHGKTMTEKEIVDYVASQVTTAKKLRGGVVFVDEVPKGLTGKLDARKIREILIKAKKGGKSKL
Torsin-1A (Homo sapiens), sequence (O14656 whole entry, looked up): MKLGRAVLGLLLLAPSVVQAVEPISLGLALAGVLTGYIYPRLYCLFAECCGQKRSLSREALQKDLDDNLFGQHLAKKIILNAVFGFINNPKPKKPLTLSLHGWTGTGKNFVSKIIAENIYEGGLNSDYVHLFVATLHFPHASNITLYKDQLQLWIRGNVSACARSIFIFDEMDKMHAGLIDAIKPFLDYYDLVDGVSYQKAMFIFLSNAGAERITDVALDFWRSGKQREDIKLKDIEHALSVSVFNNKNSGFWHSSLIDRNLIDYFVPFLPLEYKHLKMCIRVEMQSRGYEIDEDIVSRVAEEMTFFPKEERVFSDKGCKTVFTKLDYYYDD

SMILES | composite z-score [1] | composite z-score [2] | composite z-score [3] | composite z-score [4] | composite z-score [5] | composite z-score [6] | z-score [7] | composite z-score (Lefty1) | composite z-score [8] | z-score [9] | composite z-score [10] | z-score [11] | z-score [12] | z-score [13] | z-score [14] | composite z-score [15] | composite z-score [16] | composite z-score (Torsin-1A (Homo sapiens) [17]) | composite z-score (Torsin-1A (Homo sapiens) [18]) | composite z-score [19]
O=C1C2=CC[C@H]3C(=O)N(C[C@@H]4CCCO4)C(=O)[C@H]3[C@H]2[C@H](O)[C@@H]2O[C@H]12 | 0.286 | 0.611 | 0.146 | -0.0182 | 0.0235 | 0.0043 | 0.982 | 0.233 | -0.153 | -0.518 (inactive) | 0.487 | -4.97 (inactive) | 0.846 (inactive) | 0.0664 (inactive) | 21.2 (active) | 0.19 | -0.12 | 0.863 | 0.511 | -0.331
CCOC(=O)NN=C1C[C@@H](O)[C@@H](O)[C@@H]2[C@@H]3C(=O)N(c4ccc(F)cc4F)C(=O)[C@@H]3CC[C@H]12 | 0.142 | 0.301 | -0.0292 | 0.233 | 0.515 | 0.577 | -0.778 | 0.449 | 0.161 | 1.18 (inactive) | 0.199 | -4.03 (inactive) | -1.05 (inactive) | -0.296 (inactive) | 0.409 (inactive) | -0.0442 | -0.0962 | 0.49 | 0.381 | 0.404
CC(C)CON=C1C[C@@H](O)[C@@H](O)[C@@H]2[C@@H]3C(=O)N([C@@H](C)c4ccccc4)C(=O)[C@@H]3CC[C@@H]12 | 0.0924 | 0.124 | -0.164 | 0.501 | -0.319 | 0.114 | -0.655 | -0.162 | 0.252 | 0.999 (inactive) | -0.0932 | -0.192 (inactive) | 0.374 (inactive) | 0.149 (inactive) | -0.776 (inactive) | 0.0337 | -0.0791 | -0.0344 | 0.118 | -0.104
O=C1C[C@H](c2ccccc2)[C@H](c2ccc(Br)cc2)O1 | 0.443 | -0.374 | 0.718 | -0.233 | -0.126 | -0.0946 | -0.421 | 0.0985 | -0.236 | -1.8 (inactive) | 0.0974 | -1.52 (inactive) | -1.42 (inactive) | 0.375 (inactive) | -0.0385 (inactive) | 0.521 | -0.128 | -0.0753 | -0.022 | 0.212
COc1ccc(O[C@H]2C=C[C@@H](c3ccccc3)O[C@@H]2CO)cc1 | -0.457 | -0.145 | -0.363 | -0.0957 | 0.36 | 0.363 | 0.319 | 0.479 | -0.126 | -0.162 (inactive) | 0.0263 | -1.12 (inactive) | 0.584 (inactive) | -0.617 (inactive) | -0.265 (inactive) | 0.145 | -0.0412 | 0.139 | 0.153 | 0.507
CO[C@H]1COC(=O)CC=C[C@H](C)[C@H](OC)COC(=O)[C@@H](C)NC(=O)CC=C[C@@H]1C | 0.491 | -1.08 | 0.764 | -2.18 | 1.23 | 1.47 | -0.838 | 1.52 | -0.206 | 1.14 (inactive) | -0.0492 | -0.379 (inactive) | -0.727 (inactive) | 0.276 (inactive) | 0.314 (inactive) | -0.201 | -0.179 | 2.9 | 1.82 | 2.06
CCOC(=O)CCN1C(=O)[C@H]2[C@@H]3C(=CC[C@H]2C1=O)C(=O)[C@H]1O[C@H]1[C@H]3O | -0.705 | -0.307 | -0.336 | -0.476 | -1.02 | -0.858 | 0.736 | -0.762 | 0.243 | -1.04 (inactive) | -0.544 | -5.94 (inactive) | 0.737 (inactive) | 0.79 (inactive) | 28.7 (active) | -0.7 | -0.253 | -0.47 | 0.914 | -0.87
O=C1[C@H]2[C@H]3[C@H](O)[C@H](O)CC(=NO[C@@H]4O[C@H](CO)[C@@H](O)[C@H](O)[C@H]4O)[C@@H]3CC[C@H]2C(=O)N1c1cccc(Oc2ccccc2)c1 | 0.13 | 0.542 | 0.0405 | 0.578 | 0.858 | 0.948 | -0.728 | 0.879 | 0.335 | 0.825 (inactive) | 0.0469 | 0.353 (inactive) | -0.774 (inactive) | 0.967 (inactive) | 0.314 (inactive) | 0.532 | -0.0504 | 0.787 | 0.0995 | 0.828
C#CCCCON=C1C[C@@H](O)[C@@H](O)[C@@H]2[C@@H]3C(=O)N([C@@H](C)c4ccccc4)C(=O)[C@@H]3CC[C@@H]12 | -0.559 | -0.82 | -0.0567 | -0.181 | -0.326 | -0.141 | -0.683 | -0.32 | 0.0859 | 0.993 (inactive) | 0.025 | 0.341 (inactive) | -0.0365 (inactive) | 0.0676 (inactive) | 0.227 (inactive) | 0.214 | -0.239 | -0.281 | -0.434 | 0.0938
CCOC(=O)[C@H](Cc1ccccc1)NC(=O)CCC1CC(OC(=O)NCc2cccc3ccccc23)CC2(CCCC(COC(=O)NCCOc3ccccc3)O2)O1 (stereo not given in full) | 1.39 | 1.01 | 0.227 | 0.725 | 0.485 | 0.279 | -0.16 | 0.573 | 0.268 | 1.13 (inactive) | -0.0525 | -2.73 (inactive) | -1.35 (inactive) | -0.523 (inactive) | 0.57 (inactive) | 0.419 | 0.0667 | 0.0468 | 1.47 | 0.825
CCOC(=O)[C@H](Cc1ccccc1)NC(=O)CCC1CC(OC(=O)NCc2cccc3ccccc23)CC2(CCCC(COC(=O)NCCc3ccccc3OC)O2)O1 (stereo not given in full) | 0.704 | 0.79 | 0.201 | 0.287 | 0.798 | 0.793 | -0.538 | 0.99 | 0.404 | 0.821 (inactive) | 0.201 | -0.534 (inactive) | 0.0213 (inactive) | 0.104 (inactive) | -0.745 (inactive) | 0.486 | -0.0552 | 0.265 | 0.0946 | 1.1
